# Reference: PubChem BioAssay (EPA / NIEHS)
# Results filed as inconclusive are left out. The source made the active and inactive calls. How the source made its calls: active means hit-call score of the fitted dose curve at least 0.9, where 1 is the maximum; inconclusive means response in the unintended direction; inactive means score below 0.9.
# Target: rat CYP2D1, Cyp2d1 (gene 266684) (UniProt P10633)
# Assay: NVS_ADME_rCYP2D1: NovaScreen (NVS) CYP450-related Enzyme Activity (ADME) Assay for rat CYP2D1 (AID 2283122)
# Description: NVS_ADME_rCYP2D1 is a biochemical, single-readout assay that uses extracted gene-proteins in a cell-free assay. Measurements were taken 0.75 hour after chemical dosing in a 96-well plate.NVS_ADME_rCYP2D1 is one of one assay component(s) measured or calculated from the NVS_ADME_rCYP2D1 assay. It is designed to make measurements of enzyme activity, a form of enzyme reporter, as detected with fluorescence intensity signals by Fluorescence technology.Data from the assay component NVS_ADME_rCYP2D1 was analyzed into 1 assay endpoint. This assay endpoint, NVS_ADME_rCYP2D1, was analyzed in the positive analysis fitting direction relative to Acetonitrile as the negative control and baseline of activity. Using a type of enzyme reporter, loss-of-signal activity can be used to understand changes in the enzymatic activity as they relate to the gene Cyp2d1. Furthermore, this assay endpoint can be referred to as a primary readout, because this assay has produced multiple assay endpoints where this one serves a enzymatic activity function. To generalize the intended target to other relatable targets, this assay endpoint is annotated to the cyp intended target family, where the subfamily is xenobiotic metabolism.
# Binding assays used specific radioligands (tritiated, iodinated) with non-radioactive competitive displacement ligands in agonist or antagonist protocols (as indicated) and various reference compounds and inhibitors to titrate specific binding to receptors and transporters. Most enzyme assays (CYPs, kinases, phosphatases, proteases, HDACs) used recombinant protein and specific substrates (fluorescence mostly, some colorimetric and radioactive) and inhibitors, followed by a biochemical separation of substrate and product. All assays for the biochemical HTS were initially run in duplicate at a single concentration (10 uM for CYP450 assays and 25 uM for all others). Assay-chemical combinations meeting a pre-defined threshold (e.g., 30% inhibition and other criteria defined below) were then run in singleton concentration-response format with maximum concentration of 20 uM for CYPs and 50 uM for all others. Each assay was run with positive and negative controls, and concurrent controls on every plate. The follow-up (secondary) screen tested active chemical-pairs in concentration series, as well as a few additional assays not tested in the primary screen, some selected negative inactives, and several cases re-run in the concentration series for confirmatory purposes.
# Sequence of rat CYP2D1, Cyp2d1 (gene 266684) (P10633 whole entry, looked up): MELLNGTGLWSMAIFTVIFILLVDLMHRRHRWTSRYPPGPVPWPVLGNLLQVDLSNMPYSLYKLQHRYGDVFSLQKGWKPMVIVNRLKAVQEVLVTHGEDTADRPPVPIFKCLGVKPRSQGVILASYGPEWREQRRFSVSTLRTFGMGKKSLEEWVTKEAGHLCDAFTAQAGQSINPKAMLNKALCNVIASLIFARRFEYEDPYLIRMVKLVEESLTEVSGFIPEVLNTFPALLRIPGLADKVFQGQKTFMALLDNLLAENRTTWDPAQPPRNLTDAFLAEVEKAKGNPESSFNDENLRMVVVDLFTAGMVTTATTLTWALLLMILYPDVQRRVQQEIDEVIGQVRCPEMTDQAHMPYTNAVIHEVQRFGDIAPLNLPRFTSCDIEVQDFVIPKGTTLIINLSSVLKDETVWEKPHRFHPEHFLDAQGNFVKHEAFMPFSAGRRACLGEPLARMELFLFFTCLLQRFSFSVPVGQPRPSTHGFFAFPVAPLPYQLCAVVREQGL
SMILES,AC50,outcome
CO/C=C(/C(=O)OC)c1ccccc1Oc1cc(Oc2ccccc2C#N)ncn1,5.45 µM (active),
C=CCC1=C(C)[C@@H](OC(=O)[C@@H]2[C@@H](C=C(C)C)C2(C)C)CC1=O,1.05 µM (active),
O=C(Nc1ccccc1)Nc1ccnc(Cl)c1,10 µM (active),
COC(=O)N(OC)c1ccccc1COc1ccn(-c2ccc(Cl)cc2)n1,,inactive
CC1COC(Cn2cncn2)(c2ccc(Oc3ccc(Cl)cc3)cc2Cl)O1 (stereo not given),0.685 µM (active),
OC(c1ccc(Cl)cc1)(c1cncnc1)c1ccccc1Cl (stereo not given),7.23 µM (active),
CCOP(=S)(OCC)SCn1c(=O)oc2cc(Cl)ccc21,7.17 µM (active),
CCOC(=O)C(Cl)Cc1cc(-n2nc(C)n(C(F)F)c2=O)c(F)cc1Cl (stereo not given),,inactive
Cc1ccc(-c2c(Cl)nc(C#N)n2S(=O)(=O)N(C)C)cc1,13 µM (active),
CCCC1COC(Cn2cncn2)(c2ccc(Cl)cc2Cl)O1 (stereo not given),6.88 µM (active),
